“And” between values parts separate entries of the source, which are not always exact repeats. Identical values can stand only once. Screen size: about 5,500 compounds; about 2,000 (36%) were called active. Inconclusive results (about 18%) are left out. Rule as the data show it: active = normalized growth mostly below about 0.91 (no sharp cut-off); inconclusive = no clear call, values can overlap the other calls; inactive = mostly above about 0.92. The list shows a part of the results.
Test: chemical genetic growth profiling, strain panel (AID 1159580);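 also: tested at 20 µM; growth read once vehicle control cultures reached saturation at 30 °C; 1 = growth at the plate median or of vehicle wells; lower values mean less growth of the strain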
Details: S. cerevisiae deletion strains, growth OD

Measured: normalized growth

O=c1cc(-c2ccccc2)oc2c(O)c(O)ccc12
0.733 (active) and 1.08 (inactive): locus YJL095W, strain BCK1, stronger effect = lower value
active: locus YDL192W, strain arf1, stronger effect = lower value 0.88 | locus YDR137W, strain rgp1, stronger effect = lower value 0.664 | locus YJL187C, strain SWE1 (second series), stronger effect = lower value 0.844
inactive: locus YAL021C, strain ccr4, stronger effect = lower value 0.913 | locus YAL026C, strain drs2, stronger effect = lower value 0.977 | locus YAL030W, strain snc1, stronger effect = lower value 0.99 | locus YBL061C, strain skt5, stronger effect = lower value 0.995 | locus YBR009C, strain hhf1, stronger effect = lower value 0.98 | locus YBR021W, strain FUR4, stronger effect = lower value 0.955 | locus YBR023C, strain chs3, stronger effect = lower value 0.997 | locus YBR171W, strain sec66, stronger effect = lower value 0.964 | locus YBR229C, strain ROT2, stronger effect = lower value 0.974 | locus YBR231C, strain swc5, stronger effect = lower value 0.98 | locus YBR279W, strain paf1, stronger effect = lower value 0.99 | locus YCL011C, strain gbp2, stronger effect = lower value 0.984 | locus YCL016C, strain dcc1, stronger effect = lower value 0.98 | locus YCL029C, strain bik1, stronger effect = lower value 0.956 | locus YCL061C, strain MRC1, stronger effect = lower value 0.981 | locus YCL069W, strain vba3, stronger effect = lower value 0.985 | locus YCR088W, strain abp1, stronger effect = lower value 0.991 | locus YDL005C, strain med2, stronger effect = lower value 0.991 | locus YDL035C, strain GPR1, stronger effect = lower value 0.863 | locus YDL040C, strain nat1, stronger effect = lower value 0.992 | locus YDL074C, strain BRE1, stronger effect = lower value 0.808 | locus YDL101C, strain DUN1, stronger effect = lower value 0.948 | locus YDL185W, strain tfp1, stronger effect = lower value 0.972 | locus YDR001C, strain nth1, stronger effect = lower value 0.995 | locus YDR069C, strain doa4, stronger effect = lower value 0.936 | locus YDR101C, strain arx1, stronger effect = lower value 0.973 | locus YDR150W, strain NUM1, stronger effect = lower value 0.984 | locus YDR159W, strain sac3, stronger effect = lower value 0.971 | locus YDR162C, strain NBP2, stronger effect = lower value 0.834 | locus YDR195W, strain ref2 1.03 | locus YDR297W, strain sur2, stronger effect = lower value 0.988 | locus YDR318W, strain mcm21, stronger effect = lower value 0.991 | locus YDR334W, strain swr1, stronger effect = lower value 0.942 | locus YDR335W, strain msn5, stronger effect = lower value 0.979 | locus YDR388W, stronger effect = lower value 0.989 | locus YDR392W, strain spt3, stronger effect = lower value 1 | locus YDR502C, strain sam2, stronger effect = lower value 0.96 | locus YEL003W, strain gim4, stronger effect = lower value 0.983 | locus YEL037C, strain rad23, stronger effect = lower value 0.986 | locus YEL061C, strain CIN8 (second series), stronger effect = lower value 0.99 | locus YEL061C, strain CIN8, stronger effect = lower value 0.978 | locus YER015W, strain faa2, stronger effect = lower value 0.99 | locus YER016W, strain bim1, stronger effect = lower value 0.983 | locus YER110C, stronger effect = lower value 0.962 | locus YER111C, strain swi4, stronger effect = lower value 0.983 | locus YER155C, strain BEM2 (second series), stronger effect = lower value 0.982 | locus YER155C, strain BEM2, stronger effect = lower value 1.02 | locus YER167W, strain BCK2, stronger effect = lower value 1 | locus YFR010W, strain ubp6, stronger effect = lower value 0.944 | locus YGL078C, strain dbp3, stronger effect = lower value 0.98 | locus YGL086W, strain mad1, stronger effect = lower value 0.932 | locus YGL167C, strain pmr1, stronger effect = lower value 0.988 | locus YGL173C, strain kem1, stronger effect = lower value 0.975 | locus YGL227W, strain vid30, stronger effect = lower value 1 | locus YGL240W, strain doc1, stronger effect = lower value 0.956 | locus YGL248W, strain PDE1, stronger effect = lower value 0.923 | locus YGL253W, strain hxk2, stronger effect = lower value 0.99 | locus YGR135W, strain pre9, stronger effect = lower value 0.947 | locus YGR252W, strain gcn5, stronger effect = lower value 0.802 | locus YHR013C, strain ard1, stronger effect = lower value 0.951 | locus YHR027C, strain rpn1, stronger effect = lower value 0.983 | locus YHR030C, strain SLT2, stronger effect = lower value 0.98 and 1.06 | locus YHR079C, strain IRE1 (second series), stronger effect = lower value 0.988 | locus YHR079C, strain IRE1, stronger effect = lower value 1.05 | locus YHR094C, strain hxt1, stronger effect = lower value 0.99 | locus YHR129C, strain ARP1, stronger effect = lower value 0.93 | locus YHR142W, strain chs7, stronger effect = lower value 0.973 | locus YHR200W, strain rpn10, stronger effect = lower value 0.958 | locus YIL066C, strain RNR3, stronger effect = lower value 0.873 | locus YIL073C, strain SPO22, stronger effect = lower value 0.702 | locus YIL125W, strain kgd1, stronger effect = lower value 0.97 | locus YIR030C, strain dcg1, stronger effect = lower value 0.997 | locus YJL092W, strain hpr5, stronger effect = lower value 0.994 | locus YJL095W, strain BCK1 (second series), stronger effect = lower value 0.996 | locus YJL115W, strain asf1, stronger effect = lower value 0.971 | locus YJL129C, strain trk1, stronger effect = lower value 0.912 | locus YJL134W, strain LCB3, stronger effect = lower value 0.986 | locus YJL154C, strain vps35, stronger effect = lower value 0.984 | locus YJL164C, strain tpk1, stronger effect = lower value 0.985 | locus YJL166W, strain qcr8, stronger effect = lower value 0.994 | locus YJL168C, strain set2, stronger effect = lower value 0.981 | locus YJL187C, strain SWE1, stronger effect = lower value 0.975 | locus YJR043C, strain POL32, stronger effect = lower value 0.921

— PubChem BioAssay AID1159580 (chemical genetic matrix, 2015)
